Activity change data for 72 compounds are collected here from PubChem BioAssay AID1224865 (Sanford-Burnham Center for Chemical Genomics, 2016).

The whole screen tested about 360,000 compounds, of which about 1,100 (0.31%) were called active. For the sample, actives were picked, then their nearest neighbours and some compounds at random. Values without a mark were called inactive. Cut-off read from the data, not from the text of the source: active = activity change above about 30% (passing the limit was not always enough); inactive = the rest.

The assay deals with Hepatocyte nuclear factor 4-alpha (Homo sapiens) (UniProt P41235). The assay is described as follows: change in binding of human HNF4A to DNA, primary screen, biochemical, fluorescence polarization, FITC-DNA (AID 1224865). The following applies: 1 h, at 10 µM, stronger effect = higher value. In general terms: In fluorescence polarisation assays a small probe gives low polarisation when free and higher when bound to something large.
Hepatocyte nuclear factor 4-alpha (Homo sapiens), sequence (P41235 whole entry, looked up): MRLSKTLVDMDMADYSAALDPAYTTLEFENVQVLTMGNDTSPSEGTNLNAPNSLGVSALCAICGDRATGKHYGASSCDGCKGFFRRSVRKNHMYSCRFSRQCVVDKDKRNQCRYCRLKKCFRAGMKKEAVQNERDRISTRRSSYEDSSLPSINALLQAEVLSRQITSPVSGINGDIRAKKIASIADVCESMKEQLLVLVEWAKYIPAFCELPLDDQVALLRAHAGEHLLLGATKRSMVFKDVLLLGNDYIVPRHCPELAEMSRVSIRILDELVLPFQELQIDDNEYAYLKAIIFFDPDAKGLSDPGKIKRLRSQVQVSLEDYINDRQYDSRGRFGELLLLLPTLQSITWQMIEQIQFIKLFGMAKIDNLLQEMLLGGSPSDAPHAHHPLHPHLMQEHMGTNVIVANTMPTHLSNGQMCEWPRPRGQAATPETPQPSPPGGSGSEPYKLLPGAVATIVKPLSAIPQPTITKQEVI
`Oc1ccc(N=Cc2c(O)ccc3ccccc23)cc1`: the activity change was 72% (active).

As for `CCCC(O)(CCC)C(=O)NN(C(=O)CCl)c1cccc(C)c1`, the activity change was 0.04%. The figure for `O=C(/C=C/c1ccc([N+](=O)[O-])o1)NNC(=O)c1ccc(F)cc1` is 0.84%; for `Cc1cc(NC(=O)CSc2nnnn2-c2ccc(F)cc2)no1` it is 2.72%; for `O=C(O)c1ccc(N/N=C/c2ccc3ncccc3c2)cc1` it is -1.15%. For the compound `Nc1c(N(CCCO)C(=O)C2CCCC2)c(=O)[nH]c(=O)n1Cc1ccccc1`, the activity change is -0.45%. Turning to `CCOC(=O)c1cc(NC(=O)c2ccc(Cl)cc2)c(=O)oc1-c1ccccc1`, the activity change is -0.75%. Take `O=C(COC(=O)c1cc(S(=O)(=O)N2CCOCC2)ccc1F)NC1CC1`: the activity change is -0.17%. As to `O=C(Nc1ccncc1)c1cc(-c2ccccn2)nc2ccc(Br)cc12`, the activity change was 43.9% (active). Consider `COc1ccc(CCNS(=O)(=O)c2cn(C)nc2C)cc1`, for which the activity change was 1.38%.

With `CC1(C)C/C(=C(/C#N)C(N)=O)CCO1`, the activity change was -0.48%. Regarding `Cc1ccc(Cl)cc1NC(=S)N(CCN(C)C)Cc1cccs1`, the activity change was -2.05%. Consider `Cc1nc(-c2ccccc2)cn2c1nc1ccccc12`, for which the activity change is 43.5% (active).

For the compound `O=C(COC(=O)c1ccc(F)cc1F)Nc1ncccn1`, the activity change is 38.7% (active).

In the case of `CC(=O)N1C(=O)/C(=C2\SC(=S)N(NC(=O)c3ccc(O)cc3)C2=O)c2ccccc21`, the activity change is -1.57%. On to `COc1cccc(/C=C/C(=O)OCC(=O)N2CCCc3ccccc32)c1`, for which the activity change was -0.26%. In the case of `CC1CCCCC1NC(=O)C1CCCN1S(=O)(=O)c1cccc2nsnc12` (configuration not stated), the activity change was -0.79%. In the case of `CN(C)c1ccc(-n2cccc2/C=N/n2cnnc2)cc1`, the activity change is -0.7%. Take `Cc1ccc(CNC(=O)c2ccc(CS(=O)Cc3cccc(Cl)c3)o2)cc1` (configuration not stated): the activity change is 1.72%.

For the compound `O=C(COC(=O)c1ccc(F)c(S(=O)(=O)N2CCOCC2)c1)NCc1ccc2c(c1)OCO2`, the activity change is 2.9%.

In the case of `CCN1/C(=C\c2ccc3ccccc3[n+]2CC)Sc2cc(C)ccc21`, the activity change is 81.5% (active). Regarding `O=C(OC(C(=O)NC1CCCC1)c1ccc(F)cc1)c1ccno1` (configuration not stated), the activity change is -0.09%. For the compound `Cc1cccc(C)c1NC(=O)C(c1ccc(C(F)(F)F)cc1)n1c(=O)c(-c2ccco2)nc2ccccc21` (configuration not stated), the activity change was 26.7%. `O=C(NN1C(=O)C2C3C=CC(C3)C2C1=O)c1ccco1` (configuration not stated): the activity change was 1.06%. With `CCOC(=O)c1cccc(NC(=O)c2ccc(F)cc2F)c1`, the activity change was 7%.

For the compound `Cc1nc2ccccc2nc(=O)c1NNc1ccc([N+](=O)[O-])cc1`, the activity change was 71% (active). On to `O=C(NC1CCCCC1)C(c1cc2ccccc2o1)n1c(=O)c(-c2ccco2)nc2ccccc21` (configuration not stated), for which the activity change was 45.8% (active).

For `COC(=O)/C(C#N)=C/c1occc1C`, the activity change is -1.39%.

For the compound `O=C(NCc1ccncc1)c1cccc(NS(=O)(=O)c2ccc(F)c(F)c2)c1`, the activity change is -3.8%. For `NC(=O)C1(Nc2ccc([N+](=O)[O-])cc2)CCCC1`, the activity change is -1.78%. `C=CC[C@H](CC(=O)N(CCO)Cc1ccccc1)C(=O)N[C@@H](COC(=O)[C@@H](CC=C)Cc1ccc(F)cc1)Cc1ccccc1`: the activity change is 2.32%.

For the compound `CCC(c1nc2ccccc2[nH]1)n1c(=O)c(-c2cccs2)nc2ccccc21` (configuration not stated), the activity change was 4.95%. Take `Cc1cccc(C)c1NC(=O)C(c1cccc2ccccc12)n1c(=O)c(-c2ccco2)nc2ccccc21` (configuration not stated): the activity change was 32.4%. `N/C(=N\S(=O)(=O)c1ccc(Cl)cc1)N1CCOCC1`: the activity change is 4.34%. As for `O=C(Cn1nnc(-c2ccc(CN3CCOCC3)cc2)n1)NC1CCCCC1`, the activity change was 4.12%. On to `O=C(NC(=S)Nc1ncccn1)c1ccccc1Br`, for which the activity change is 1.65%. As for `O=C(CCCn1c(=O)c2sccc2n(CC(=O)NCC2CCCO2)c1=O)NCc1ccco1` (configuration not stated), the activity change is -1.63%. In the case of `CSc1ccc(C#N)cc1NC(=O)c1ccc(Cl)cc1`, the activity change was 2.01%. On to `Cc1ccc(Cl)cc1N1CCN(C(=O)c2cccc3c(=O)c(C)c(-c4ccccc4)oc23)CC1`, for which the activity change is -0.99%. Consider `COc1cc(O)c2c(=O)c3c(O)c(O)ccc3oc2c1OC`, for which the activity change is 3.57%. In the case of `COc1cccc(-c2nc3nc(C)cc(C)n3c2NC2CCCCC2)c1`, the activity change was 3.94%. Next, `CCOc1ccc(C(=O)Nc2cccc(SC)c2)cc1`: 0.43%; `Cc1cccc2cc3c(N)c(C(=O)N4CCCc5ccccc54)sc3nc12`: 47.6% (active). As for `Cc1ccc(C)c(C(=O)COC(=O)Cn2[nH]c(=O)c3ccccc3c2=O)c1`, the activity change is -0.2%. The figure for `Cc1ccc(-c2csc(NC(=O)Cn3[nH]c(=O)c4ccccc4c3=O)n2)cc1` is 50% (active). For the compound `COc1ccccc1C(=O)N1CCN=C1SCc1cccnc1`, the activity change was 2.47%. Regarding `O=C(CO/N=C/c1ccc(OC(F)F)cc1)NCc1ccc(F)cc1`, the activity change was -1.87%.

Regarding `O=C(O)c1ccc(N=NN2CCOCC2)cc1`, the activity change is 1.22%. Regarding `CCOC(=O)/C(C#N)=C\c1c(C)cc(C)c(COC(C)=O)c1C`, the activity change was 2.55%. The figure for `COc1ccc(-c2ccc(C(=O)NCCN3CCOCC3)c3occc23)c(C)c1` is -3.94%; for `CC(C)c1ccc(Nc2nnc(SCC(=O)c3nnc(-c4ccccc4)o3)s2)cc1` it is 7.36%.

Regarding `CN(CC(=O)Nc1cccc(F)c1)C(=O)CC1CCCC1`, the activity change is -0.01%. For `COCCNC(=O)c1cc2c(Br)ccc(Br)c2nc1N`, the activity change was -2.58%.

`CCOc1ccc(-c2nc(C)sc2CC(=O)O)cc1`: the activity change is 1.37%. Take `Cc1cc(NC(=O)CSc2nc(=O)cc(N)n2-c2ccc(F)cc2)no1`: the activity change was -1.93%. Next, `Cc1cccc(COc2ccccc2/C=N/Nc2ccc([N+](=O)[O-])cc2)c1`: 53.2% (active). `COc1ccc2oc(N)nc2c1`: the activity change was 0.82%. In the case of `O=C(NC1CCCC1)C1c2ccccc2OCC(=O)N1CC(F)(F)F` (configuration not stated), the activity change was 2%. Turning to `CCOc1ccc(/C=C(/NC(=O)c2ccccc2)C(=O)NCCC(=O)O)cc1`, the activity change was 1.05%. The figure for `COc1ccc(/C=C(\NC(=O)c2ccccc2)C(=O)NCCN2CCOCC2)cc1OC` is -1.85%. The figure for `CCc1ccc(CN2C(=O)c3ccccc3C2C(=O)NCC2CCCO2)cc1` (configuration not stated) is 0.41%; for `COC(=O)c1ccccc1N=NNc1ccc([N+](=O)[O-])cc1` it is -3.24%. With `Fc1cccc(Cc2c(-c3cccc(Cl)c3)nc3ccc(Br)cn23)c1`, the activity change was 42.3% (active). For the compound `O=C(CC1Nc2ccccc2NC1=O)Nc1ccccc1` (configuration not stated), the activity change was 7.95%. For `Cn1cccc1/C=C1\SC(=S)N(NC(=O)c2ccc(Cl)cc2)C1=O`, the activity change is 74.6% (active). Consider `COc1ccc(Nc2cc(Sc3ccc(OC)cc3)ncn2)cc1`, for which the activity change was 7.05%.

Consider `CCCNC(=O)c1cc(C2CCCCN2S(=O)(=O)c2cn(C)cn2)on1` (configuration not stated), for which the activity change was -2.31%. `O=C(CCN1C(=O)c2ccccc2C1=O)NNC(=O)c1ccc(Cl)cc1Cl`: the activity change is -1.42%. The figure for `Cc1ccc2[nH]c(=O)c(CN3CCCCC3)c(-c3ccccc3)c2c1` is -1.94%.

As to `Cc1ccc(S(=O)(=O)N2CCC(C)CC2)cc1C(=O)NCc1ccccn1`, the activity change is 0.82%.

`CC[n+]1cc(C)ccc1/C=C/c1ccc(N(C)C)cc1`: the activity change was 76.1% (active).

Regarding `CCn1nnc(NC(=O)c2c(OC)cccc2OC)n1`, the activity change was 0.86%.
